Drawing on article PMC7862700, “An all-to-all approach to the identification of sequence-specific readers for epigenetic DNA modifications on cytosine”, this text covers binding signal for 1 sequence.

Test in all cases: DAPPL (digital affinity profiling via proximity ligation, sequencing); 10 mM Tris-HCl pH 7.5, 50 mM NaCl, 1 mM DTT, 4% glycerol, room temperature, 30 min; GST-TFs on glutathione beads, 16-mer random dsDNA library, 0.1% formaldehyde crosslink after washing; high values mean tight binding
Assay [1] has as its target T1, FEV (Homo sapiens, UniProt Q99581 1-238).
T1 sequence: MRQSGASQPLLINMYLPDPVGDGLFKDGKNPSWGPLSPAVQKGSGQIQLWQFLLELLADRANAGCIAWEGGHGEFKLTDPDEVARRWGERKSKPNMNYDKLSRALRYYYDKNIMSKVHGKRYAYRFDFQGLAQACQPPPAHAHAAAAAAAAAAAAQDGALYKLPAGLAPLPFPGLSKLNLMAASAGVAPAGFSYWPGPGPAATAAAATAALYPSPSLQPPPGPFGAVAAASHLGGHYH
As to conditions: protein: recombinant; tags: N-terminal GST; dsDNA, one strand shown. Put shortly:
(§1)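 Binding signal is given per hexamer as its read frequency for a factor divided by its frequency in the tag-only sample. GST-fused human transcription factors were expressed in yeast, captured on glutathione beads, barcoded with DNA and pooled with that sample, then incubated with 200 nmole of a 16-mer random double-stranded DNA library in Tris/NaCl/DTT/glycerol buffer for 30 min at room temperature. The pools were then washed, crosslinked, proximity-ligated, amplified by PCR and sequenced on an Illumina NextSeq500.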

Assay [2] deals with ETV5 (Homo sapiens, UniProt P41161 1-510). As to conditions: protein: recombinant; tags: N-terminal GST; dsDNA, one strand shown. In short, it runs like this: as §1
Assay [3] addresses HSF1 (Homo sapiens, UniProt Q00613 1-529). As to conditions: protein: recombinant; tags: N-terminal GST; chain copies: 3; dsDNA, one strand shown. In short, it runs like this: as §1
Assay [4] addresses T2, SPIC (Homo sapiens, UniProt Q8N5J4 1-248).
T2 sequence: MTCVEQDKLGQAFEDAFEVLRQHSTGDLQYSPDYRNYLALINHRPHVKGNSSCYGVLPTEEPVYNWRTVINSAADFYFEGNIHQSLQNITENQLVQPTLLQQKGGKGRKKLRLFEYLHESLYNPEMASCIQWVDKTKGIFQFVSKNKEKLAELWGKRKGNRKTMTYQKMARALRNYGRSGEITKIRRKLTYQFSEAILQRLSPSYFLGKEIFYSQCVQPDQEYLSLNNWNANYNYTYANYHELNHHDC
As to conditions: protein: recombinant; tags: N-terminal GST; dsDNA, one strand shown. Put shortly: as §1

The target of assay [5] is ELF4 (Homo sapiens, UniProt Q99607 1-663). As to conditions: protein: recombinant; tags: N-terminal GST; dsDNA, one strand shown. In short, it runs like this:
as §1

The target in assay [6] is T3, ELK4 (Homo sapiens, UniProt P28324-2 1-405).
T3 sequence: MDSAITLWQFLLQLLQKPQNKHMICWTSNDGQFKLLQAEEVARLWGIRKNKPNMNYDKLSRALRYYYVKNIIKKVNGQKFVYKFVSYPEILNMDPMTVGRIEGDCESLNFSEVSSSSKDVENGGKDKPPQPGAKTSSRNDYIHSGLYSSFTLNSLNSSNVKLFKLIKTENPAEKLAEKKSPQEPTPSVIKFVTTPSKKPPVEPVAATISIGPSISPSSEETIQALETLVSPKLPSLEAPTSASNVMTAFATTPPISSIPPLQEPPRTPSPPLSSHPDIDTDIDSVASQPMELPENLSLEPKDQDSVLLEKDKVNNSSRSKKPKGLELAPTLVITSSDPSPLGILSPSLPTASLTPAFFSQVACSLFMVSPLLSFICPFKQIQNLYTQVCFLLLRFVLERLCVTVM
As to conditions: protein: recombinant; tags: N-terminal GST; dsDNA, one strand shown. Put shortly:
as §1

In assay [7] the target is T4, ETV2 (Homo sapiens, UniProt O00321 1-342).
T4 sequence: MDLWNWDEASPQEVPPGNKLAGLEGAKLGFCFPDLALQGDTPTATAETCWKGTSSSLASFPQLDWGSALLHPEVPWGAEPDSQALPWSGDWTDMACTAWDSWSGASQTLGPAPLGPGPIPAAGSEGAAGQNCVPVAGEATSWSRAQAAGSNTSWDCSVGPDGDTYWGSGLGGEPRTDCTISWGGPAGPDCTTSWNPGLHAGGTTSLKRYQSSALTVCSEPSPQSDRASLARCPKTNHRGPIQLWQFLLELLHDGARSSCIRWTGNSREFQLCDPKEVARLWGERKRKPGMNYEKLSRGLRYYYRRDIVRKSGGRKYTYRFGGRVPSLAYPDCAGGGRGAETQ
As to conditions: protein: recombinant; tags: N-terminal GST; dsDNA, one strand shown. In short, it runs like this: as §1

Assay [8] has as its target T5, ELF3 (Homo sapiens, UniProt P78545 1-371).
T5 sequence: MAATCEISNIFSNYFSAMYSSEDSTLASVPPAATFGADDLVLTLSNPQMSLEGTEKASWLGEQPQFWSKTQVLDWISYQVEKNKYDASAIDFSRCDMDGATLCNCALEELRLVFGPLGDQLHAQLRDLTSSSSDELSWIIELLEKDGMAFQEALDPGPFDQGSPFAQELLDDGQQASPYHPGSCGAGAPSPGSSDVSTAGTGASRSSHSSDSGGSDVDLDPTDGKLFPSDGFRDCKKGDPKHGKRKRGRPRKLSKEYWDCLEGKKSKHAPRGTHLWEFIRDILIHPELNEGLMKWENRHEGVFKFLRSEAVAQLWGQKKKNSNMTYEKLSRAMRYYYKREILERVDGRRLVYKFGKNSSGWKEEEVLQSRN
As to conditions: protein: recombinant; tags: N-terminal GST; dsDNA, one strand shown. In short, it runs like this:
as §1

Assay [9] has as its target CRX (Homo sapiens, UniProt O43186 1-299). As to conditions: protein: recombinant; tags: N-terminal GST; dsDNA, one strand shown. In short, it runs like this: as §1
Assay [10] addresses ETV1 (Homo sapiens, UniProt P50549 1-477). As to conditions: protein: recombinant; tags: N-terminal GST; dsDNA, one strand shown. In short, it runs like this: as §1
The target in assay [11] is T6, ERF (Homo sapiens, UniProt P50548 1-548).
T6 sequence: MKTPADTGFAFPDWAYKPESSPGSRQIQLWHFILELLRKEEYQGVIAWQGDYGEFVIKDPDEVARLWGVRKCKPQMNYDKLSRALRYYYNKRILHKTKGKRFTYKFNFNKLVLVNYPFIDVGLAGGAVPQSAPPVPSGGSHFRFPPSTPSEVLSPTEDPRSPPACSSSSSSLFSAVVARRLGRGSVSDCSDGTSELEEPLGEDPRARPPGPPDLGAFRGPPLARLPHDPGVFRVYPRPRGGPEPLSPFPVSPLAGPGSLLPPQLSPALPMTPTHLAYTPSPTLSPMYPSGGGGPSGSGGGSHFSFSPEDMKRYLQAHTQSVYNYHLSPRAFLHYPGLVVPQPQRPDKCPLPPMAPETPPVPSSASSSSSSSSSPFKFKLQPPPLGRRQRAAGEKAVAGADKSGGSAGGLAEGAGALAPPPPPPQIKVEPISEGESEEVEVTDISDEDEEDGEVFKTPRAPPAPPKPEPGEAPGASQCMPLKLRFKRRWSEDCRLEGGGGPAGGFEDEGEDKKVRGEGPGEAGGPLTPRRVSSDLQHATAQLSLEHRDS
As to conditions: protein: recombinant; tags: N-terminal GST; dsDNA, one strand shown. In short, it runs like this: as §1

Assay [12] concerns the target T7, ETV3L (Homo sapiens, UniProt Q6ZN32 1-361).
T7 sequence: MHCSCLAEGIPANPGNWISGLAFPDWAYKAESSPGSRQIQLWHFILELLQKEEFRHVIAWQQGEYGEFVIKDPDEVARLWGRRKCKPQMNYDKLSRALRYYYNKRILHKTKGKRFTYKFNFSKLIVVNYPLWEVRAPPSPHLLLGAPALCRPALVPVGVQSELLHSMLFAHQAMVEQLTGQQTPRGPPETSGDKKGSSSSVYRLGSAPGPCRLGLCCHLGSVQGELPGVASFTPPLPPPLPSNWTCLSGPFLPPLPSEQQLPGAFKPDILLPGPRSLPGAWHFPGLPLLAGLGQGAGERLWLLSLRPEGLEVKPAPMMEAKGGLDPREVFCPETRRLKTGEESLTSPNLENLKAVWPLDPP
As to conditions: protein: recombinant; tags: N-terminal GST; dsDNA, one strand shown. In short, it runs like this:
as §1

Assay [13] has as its target T8, ETS2 (Homo sapiens, UniProt P15036 1-469).
T8 sequence: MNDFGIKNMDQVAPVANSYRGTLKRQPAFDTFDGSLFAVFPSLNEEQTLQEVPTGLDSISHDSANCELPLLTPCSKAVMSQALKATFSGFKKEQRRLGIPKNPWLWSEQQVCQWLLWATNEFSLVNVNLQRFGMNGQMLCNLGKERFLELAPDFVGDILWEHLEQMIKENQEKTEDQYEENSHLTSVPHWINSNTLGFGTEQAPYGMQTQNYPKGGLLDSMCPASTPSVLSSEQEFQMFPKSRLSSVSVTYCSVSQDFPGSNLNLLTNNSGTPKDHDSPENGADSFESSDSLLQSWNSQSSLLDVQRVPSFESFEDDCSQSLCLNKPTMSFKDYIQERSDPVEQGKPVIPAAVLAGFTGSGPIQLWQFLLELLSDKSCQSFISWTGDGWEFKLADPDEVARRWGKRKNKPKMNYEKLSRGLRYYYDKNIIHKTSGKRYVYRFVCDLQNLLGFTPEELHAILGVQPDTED
As to conditions: protein: recombinant; tags: N-terminal GST; dsDNA, one strand shown. In short, it runs like this:
as §1

Assay [14] concerns the target T9, SPDEF (Homo sapiens, UniProt O95238 1-335).
T9 sequence: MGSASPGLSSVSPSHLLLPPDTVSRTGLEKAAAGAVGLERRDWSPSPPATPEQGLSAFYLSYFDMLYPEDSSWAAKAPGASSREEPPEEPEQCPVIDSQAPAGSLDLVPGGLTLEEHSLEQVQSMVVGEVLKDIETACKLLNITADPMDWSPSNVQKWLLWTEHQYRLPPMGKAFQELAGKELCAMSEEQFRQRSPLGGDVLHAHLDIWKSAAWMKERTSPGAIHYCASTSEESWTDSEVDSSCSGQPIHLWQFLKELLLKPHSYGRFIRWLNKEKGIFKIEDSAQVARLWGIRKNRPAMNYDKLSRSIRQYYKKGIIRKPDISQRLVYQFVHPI
As to conditions: protein: recombinant; tags: N-terminal GST; dsDNA, one strand shown. In short, it runs like this:
as §1

Assay [15] addresses T10, ETV7 (Homo sapiens, UniProt Q9Y603 1-341).
T10 sequence: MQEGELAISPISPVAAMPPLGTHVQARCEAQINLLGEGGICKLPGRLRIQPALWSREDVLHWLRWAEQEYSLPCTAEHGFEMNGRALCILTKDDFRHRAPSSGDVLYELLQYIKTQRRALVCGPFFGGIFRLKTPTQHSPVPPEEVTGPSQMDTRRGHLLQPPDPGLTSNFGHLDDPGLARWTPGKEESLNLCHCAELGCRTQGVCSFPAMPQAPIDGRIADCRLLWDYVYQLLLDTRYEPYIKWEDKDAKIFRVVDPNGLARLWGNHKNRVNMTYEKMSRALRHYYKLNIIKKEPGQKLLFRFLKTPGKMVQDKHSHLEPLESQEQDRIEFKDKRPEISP
As to conditions: protein: recombinant; tags: N-terminal GST; dsDNA, one strand shown. Put shortly: as §1

The target in assay [16] is T11, ELF5 (Homo sapiens, UniProt Q9UKW6-2 1-255).
T11 sequence: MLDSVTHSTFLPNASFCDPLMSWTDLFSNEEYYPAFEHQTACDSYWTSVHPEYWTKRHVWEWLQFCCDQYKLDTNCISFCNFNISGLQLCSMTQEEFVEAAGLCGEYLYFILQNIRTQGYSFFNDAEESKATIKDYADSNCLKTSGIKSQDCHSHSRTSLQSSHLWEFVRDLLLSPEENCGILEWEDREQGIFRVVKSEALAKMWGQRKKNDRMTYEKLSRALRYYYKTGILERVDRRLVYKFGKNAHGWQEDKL
As to conditions: protein: recombinant; tags: N-terminal GST; dsDNA, one strand shown. Put shortly: as §1

The target in assay [17] is T12, ETV3 (Homo sapiens, UniProt P41162-2 1-143).
T12 sequence: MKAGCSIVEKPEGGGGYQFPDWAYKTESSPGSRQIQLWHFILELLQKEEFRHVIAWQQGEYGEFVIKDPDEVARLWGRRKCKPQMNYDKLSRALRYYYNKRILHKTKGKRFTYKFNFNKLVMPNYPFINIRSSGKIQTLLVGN
As to conditions: protein: recombinant; tags: N-terminal GST; dsDNA, one strand shown. In short, it runs like this:
as §1

The target in assay [18] is ETV6 (Homo sapiens, UniProt P41212 1-452). As to conditions: protein: recombinant; tags: N-terminal GST; dsDNA, one strand shown. In short, it runs like this: as §1
ETV6, sequence (P41212 whole entry): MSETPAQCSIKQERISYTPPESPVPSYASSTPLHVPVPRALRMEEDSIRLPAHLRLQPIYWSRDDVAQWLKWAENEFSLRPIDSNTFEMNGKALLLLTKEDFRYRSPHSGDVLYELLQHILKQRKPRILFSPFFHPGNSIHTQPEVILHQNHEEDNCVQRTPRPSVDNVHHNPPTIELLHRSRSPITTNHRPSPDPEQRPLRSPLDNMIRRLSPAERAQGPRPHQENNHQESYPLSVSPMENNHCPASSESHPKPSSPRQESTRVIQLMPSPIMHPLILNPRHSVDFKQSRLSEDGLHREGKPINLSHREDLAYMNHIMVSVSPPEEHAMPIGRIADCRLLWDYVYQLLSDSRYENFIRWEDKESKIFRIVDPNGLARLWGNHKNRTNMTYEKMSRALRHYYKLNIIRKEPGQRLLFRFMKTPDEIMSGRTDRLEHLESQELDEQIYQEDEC

ELF4, sequence (Q99607 whole entry): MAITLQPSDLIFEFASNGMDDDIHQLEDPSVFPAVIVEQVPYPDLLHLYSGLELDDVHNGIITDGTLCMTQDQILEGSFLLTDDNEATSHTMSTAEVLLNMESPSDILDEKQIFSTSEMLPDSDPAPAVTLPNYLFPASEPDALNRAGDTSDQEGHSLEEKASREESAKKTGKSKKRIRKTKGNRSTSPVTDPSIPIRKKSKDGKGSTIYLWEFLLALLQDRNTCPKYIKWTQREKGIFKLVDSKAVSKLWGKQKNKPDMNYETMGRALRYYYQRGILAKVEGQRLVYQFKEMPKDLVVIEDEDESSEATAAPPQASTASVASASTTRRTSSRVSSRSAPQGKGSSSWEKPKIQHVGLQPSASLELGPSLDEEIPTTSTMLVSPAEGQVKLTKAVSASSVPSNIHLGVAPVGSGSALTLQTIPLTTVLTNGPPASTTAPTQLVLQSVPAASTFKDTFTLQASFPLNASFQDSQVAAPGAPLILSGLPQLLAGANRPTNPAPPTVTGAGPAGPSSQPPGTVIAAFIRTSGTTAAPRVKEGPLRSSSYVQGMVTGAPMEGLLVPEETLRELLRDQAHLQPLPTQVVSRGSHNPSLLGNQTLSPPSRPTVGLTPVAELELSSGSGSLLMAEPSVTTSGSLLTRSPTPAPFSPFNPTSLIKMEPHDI
HSF1, sequence (Q00613 whole entry): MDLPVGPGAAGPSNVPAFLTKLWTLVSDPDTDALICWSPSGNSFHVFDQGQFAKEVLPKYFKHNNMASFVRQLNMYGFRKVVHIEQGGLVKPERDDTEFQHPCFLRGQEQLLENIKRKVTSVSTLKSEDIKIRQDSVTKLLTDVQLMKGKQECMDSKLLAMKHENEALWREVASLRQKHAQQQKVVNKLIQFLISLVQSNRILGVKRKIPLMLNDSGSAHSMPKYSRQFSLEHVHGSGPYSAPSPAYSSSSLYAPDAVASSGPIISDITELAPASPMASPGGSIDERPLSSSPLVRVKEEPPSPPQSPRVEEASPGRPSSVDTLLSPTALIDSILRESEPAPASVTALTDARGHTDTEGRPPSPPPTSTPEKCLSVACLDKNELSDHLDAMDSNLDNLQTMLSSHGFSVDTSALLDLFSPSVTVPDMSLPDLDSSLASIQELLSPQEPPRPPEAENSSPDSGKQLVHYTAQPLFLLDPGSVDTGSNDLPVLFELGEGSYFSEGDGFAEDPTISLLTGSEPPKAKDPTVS
ETV5, sequence (P41161 whole entry): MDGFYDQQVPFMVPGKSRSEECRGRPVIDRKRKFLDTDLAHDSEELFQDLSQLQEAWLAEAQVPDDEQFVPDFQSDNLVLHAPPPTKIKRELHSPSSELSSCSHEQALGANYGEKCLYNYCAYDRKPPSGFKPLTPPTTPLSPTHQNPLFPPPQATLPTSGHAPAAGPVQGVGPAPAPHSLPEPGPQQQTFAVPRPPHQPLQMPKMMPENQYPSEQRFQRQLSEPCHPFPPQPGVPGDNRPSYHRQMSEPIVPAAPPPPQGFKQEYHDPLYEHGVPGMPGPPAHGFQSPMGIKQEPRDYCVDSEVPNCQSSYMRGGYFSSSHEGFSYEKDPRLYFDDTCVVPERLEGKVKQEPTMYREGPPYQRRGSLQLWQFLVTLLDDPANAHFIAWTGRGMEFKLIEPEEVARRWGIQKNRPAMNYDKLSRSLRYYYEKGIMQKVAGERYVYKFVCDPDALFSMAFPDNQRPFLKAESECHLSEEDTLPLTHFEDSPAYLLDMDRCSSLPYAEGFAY
ETV1, sequence (P50549 whole entry): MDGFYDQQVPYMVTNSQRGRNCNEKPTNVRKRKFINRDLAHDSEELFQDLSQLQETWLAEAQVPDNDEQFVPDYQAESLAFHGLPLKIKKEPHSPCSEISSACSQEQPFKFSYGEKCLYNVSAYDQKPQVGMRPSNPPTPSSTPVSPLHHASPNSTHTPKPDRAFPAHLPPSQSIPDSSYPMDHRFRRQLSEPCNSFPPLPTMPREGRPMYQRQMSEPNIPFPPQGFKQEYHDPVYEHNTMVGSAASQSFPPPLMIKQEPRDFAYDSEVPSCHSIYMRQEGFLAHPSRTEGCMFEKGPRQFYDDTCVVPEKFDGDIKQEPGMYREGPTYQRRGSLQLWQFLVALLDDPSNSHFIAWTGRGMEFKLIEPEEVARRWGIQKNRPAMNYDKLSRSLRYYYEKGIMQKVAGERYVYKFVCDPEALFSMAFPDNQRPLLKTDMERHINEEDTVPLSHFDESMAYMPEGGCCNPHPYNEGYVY
CRX, sequence (O43186 whole entry): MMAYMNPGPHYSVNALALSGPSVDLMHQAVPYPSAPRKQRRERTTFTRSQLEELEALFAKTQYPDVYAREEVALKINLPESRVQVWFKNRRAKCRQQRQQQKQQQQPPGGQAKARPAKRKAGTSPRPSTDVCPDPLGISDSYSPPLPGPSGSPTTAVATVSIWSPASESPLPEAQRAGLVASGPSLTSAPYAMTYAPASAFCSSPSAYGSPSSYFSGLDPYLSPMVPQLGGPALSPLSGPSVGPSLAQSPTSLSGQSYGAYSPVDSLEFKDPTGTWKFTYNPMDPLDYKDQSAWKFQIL

For the sequence TACACC, the binding signal in [1] was 1.2 fold enrichment (6-mer frequency, TF over GST control); in assay [2], 1.15 fold enrichment (6-mer frequency, TF over GST control); in [3], 1.03 fold enrichment (6-mer frequency, TF over GST control); in assay [4] it was 1.3 fold enrichment (6-mer frequency, TF over GST control); in [5], 1.22 fold enrichment (6-mer frequency, TF over GST control); in assay [6], 1.16 fold enrichment (6-mer frequency, TF over GST control). The binding signal is 1.19 fold enrichment (6-mer frequency, TF over GST control) in [7]; 1.11 fold enrichment (6-mer frequency, TF over GST control) in assay [8]; 1.06 fold enrichment (6-mer frequency, TF over GST control) in assay [9]; 1.25 fold enrichment (6-mer frequency, TF over GST control) in [10]; 1.21 fold enrichment (6-mer frequency, TF over GST control) in assay [11]; 1.17 fold enrichment (6-mer frequency, TF over GST control) in [12]. Further, the binding signal in assay [13] was 1.1 fold enrichment (6-mer frequency, TF over GST control); in [14], 1.24 fold enrichment (6-mer frequency, TF over GST control); in [15], 1.13 fold enrichment (6-mer frequency, TF over GST control); in assay [16] it was 1.18 fold enrichment (6-mer frequency, TF over GST control); in assay [17], 1.18 fold enrichment (6-mer frequency, TF over GST control); in assay [18], 1.15 fold enrichment (6-mer frequency, TF over GST control).
